Test results: PubChem BioAssay (Tox21)
Values joined by “and” are separate entries in the source; they are usually repeats but may differ in a detail not shown here. Identical values can stand only once. Records with an inconclusive call do not appear. A call without a number means that no potency is given here. Active and inactive are the calls of the source. The call rests on the fitted dose curve; in most records, active means well fitted cell-killing curve with a large enough effect in the repeat runs; inconclusive means weak or mixed curves, or effect the other way; inactive means no such curve, though single readings can be large or run the other way.

Assay: qHTS assay for small molecule activators of the heat shock response signaling pathway - cell viability counter screen (AID 743209); further: nearly all actives have a fitted effect of over 50% in size
Conditions: HSE-bla HeLa viability, CellTiter-Glo luminescence, 5 h; series mostly up to 62.6 µM
Text: U.S. Tox21 Program National Center for Advancing Translational Sciences [NCATS] NIH Chemical Genomics Center [NCGC] U.S. Environmental Protection Agency [EPA] National Institutes of Environmental Health Sciences [NIEHS] National Toxicology Program [NTP] U.S. Food and Drug Administration [FDA] Tox21 Assay Overview: Various chemicals, environmental and physiological stress conditions may lead to the activation of heat shock response/ unfolded protein response (HSR/UPR). There are three heat shock transcription factors (HSFs) (HSF-1, -2, and -4) mediating transcriptional regulation of the human HSR. To identify the compounds that activate HSR signaling, HSE-bla HeLa cell line (Invitrogen, Carlsbad, CA, USA) containing a beta-lactamase reporter gene under the control of the heat shock response elements was used to screen Tox21 10K compound library. The cytotoxicity of the Tox21 compound library against the HSE-bla HeLa cell line was tested in parallel by measuring the cell viability using CellTiter-Glo assay (Promega, Madison, WI) in the same wells.
Tox21 Assay Protocol Summary: The CellSensor HSE-bla HeLa cells (Invitrogen, Carlsbad, CA, USA) were dispensed at 1500 cells/6uL/well into 1536-well black wall/clear bottom plates using a Multidrop combi (Thermo Fisher Scientific, Waltham, MA) dispenser. After the assay plates were incubated at 37 C and 5% CO2 overnight, 23 nL of compounds dissolved in DMSO, positive controls or DMSO only was transferred to the assay plate by a Pintool station (Kalypsys, San Diego, CA). The plates were incubated at 37 C for 5 h. After 1 uL of LiveBLAzerTM B/G FRET substrate was added using a Flying Reagent Dispenser (FRD, Beckman Coulter, Indianapolis, IN, USA), the plates were incubated at room temperature for 2.5 h, and fluorescence intensity was measured by an Envision plate reader (PerkinElmer, Shelton, CT). For cell viability readout that measures cytotoxicity, 3 ul/well of CellTiter-Glo reagent was added into the assay plates using a FRD. After 30 min incubation at room temperature, the luminescence intensity in the plates was measured using a ViewLux (PerkinElmer) plate reader.
Potency means the concentration at half of the fitted maximal effect.

Compound	Potency	activity change, negative = cytotoxicity
COc1ccc(NC(=O)CC(C)=O)cc1	inactive	–
NC(=S)NC(N)=S	inactive	–
O=C(O)c1cc(N=Nc2ccc([N+](=O)[O-])cc2)ccc1O	inactive	–
CCCCNS(=O)(=O)c1ccc(C)cc1	inactive	–
CCC(=O)C(=O)CC	inactive	–
Cc1cc(C)c(/C=C2\C(=O)Nc3ccccc32)[nH]1	inactive	–
Cc1ccc(-c2ccccc2)cc1	inactive	–
CC(C)=CCNc1ncnc2c1ncn2[C@@H]1O[C@H](CO)[C@@H](O)[C@H]1O	13.3 µM (active)	–
CC(C)CCOC(=O)/C=C/c1ccccc1	inactive	–
CC1=Nc2ccccc2C1(C)C	inactive	–
O=C(O)c1ccc2cc(C(=O)O)ccc2c1	inactive	–
O=[N+]([O-])c1cccc(C(F)(F)F)c1	inactive	–
CN(C)C(=O)COC(=O)Cc1ccc(OC(=O)c2ccc(N=C(N)N)cc2)cc1	inactive	–
CCCCOC(=O)CO	inactive	–
CC(C(=O)O)c1ccc2c(c1)[nH]c1ccc(Cl)cc12 (stereo not given)	inactive	–
CCC(CC)(CC(=O)Nc1cccc(/C=C/c2nc(C3CCC3)cs2)c1)C(=O)O	inactive	–
Cc1ccc(C(=O)O)cc1	inactive	–
CCN1C(=O)c2ccccc2C1Nc1ccc(OCCN2CCCCC2)cc1 (stereo not given)	inactive	–
Oc1ccccc1O	inactive	–
Nc1ccc(NCCO)c([N+](=O)[O-])c1	inactive	–

Compound	Potency	activity change, negative = cytotoxicity
C=CCCC(=O)/C=C/C1C(C)=CCCC1(C)C (stereo not given)	inactive	–
CC(C)(c1cc(Br)c(OCC(Br)CBr)c(Br)c1)c1cc(Br)c(OCC(Br)CBr)c(Br)c1 (stereo not given)	inactive	–
C=CC(=O)Nc1cc2c(Nc3ccc(F)c(Cl)c3)ncnc2cc1OCCCN1CCOCC1	inactive	–
CCCCCCCCCCOC(=O)c1ccccc1C(=O)OCCCCCCCC	inactive	–
CCCCCCCCCCC[C@@H](C[C@@H]1OC(=O)[C@H]1CCCCCC)OC(=O)[C@H](CC(C)C)NC=O	inactive	–
C=Cc1cccc(C)c1	inactive	–
CN(C)c1ccc(C(=C2C=CC(=[N+](C)C)C=C2)c2ccc(N(C)C)cc2)cc1	1.73 µM (active) and 4.36 µM (active) and 6.68 µM (active)	–
CC(C)NC[C@@H](O)COc1ccc(CC(N)=O)cc1	inactive	–
CCCC(=O)OCOC(=O)C1=C(C)NC(C)=C(C(=O)OC)C1c1cccc(Cl)c1Cl (stereo not given)	inactive	–
CN(C)[C@@H](CCOc1cccc2ccccc12)c1ccccc1	inactive	–
Nc1ccc(C(=O)O)c(O)c1	inactive	–
C1CCC(SSC2CCCCC2)CC1	inactive	–
CC[C@H](C)COC(=O)/C=C/c1ccc(N=Cc2ccc(OC)cc2)cc1	inactive	–
CC1(C)CCC[C@]2(C)[C@H]3CCO[C@]3(C)CC[C@@H]12	inactive	–
C=C(CC)C(=O)c1ccc(OCC(=O)O)c(Cl)c1Cl	18.8 µM (active)	–
CCOC(=O)c1ccc(C2CCC(NC[C@H](O)COc3ccc(O)c(NS(C)(=O)=O)c3)CC2)cc1 (stereo not given in full)	inactive	–
CC(C)(C)CC(C)(C)c1ccc(Nc2ccc(C(C)(C)CC(C)(C)C)cc2)cc1	–	7.93% [at 5.95 µM] (inactive)
COc1ccc(-c2coc3cc(O)ccc3c2=O)cc1	inactive	–
Cc1cc(C(C)(C)C)c(O)c(C)c1Cn1c(=O)n(Cc2c(C)cc(C(C)(C)C)c(O)c2C)c(=O)n(Cc2c(C)cc(C(C)(C)C)c(O)c2C)c1=O	inactive	–
Cc1ccc(N/N=c2\c(=O)cc/c(=N\Nc3ccc(S(=O)(=O)O)cc3)c2=O)c(C)c1	inactive	–
